Of roughly 7,900 targets only a part is listed; those with a hit were picked by preference. About 0.6% of all pairs of compound and target were hits.
Compound: CC[C@H](C)N1C=C(C2=C(C=C(C=C21)C3=CN=C(C=C3)N4CCNCC4)C(=O)NCC5=C(C=C(NC5=O)C)C)C
Experiment: log2 fold change, soluble protein after heating vs DMSO (PISA); higher = thermal stabilisation; K562 cells, 10 uM, 30 min; active = over 0.2 and 3.5 SD of the protein, either way, in both replicates (recomputed)
Method in brief: (§1)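 Aliquots of K562 cells (2×10^6 cells/mL) treated with 10 μM compound for 30 min were heated for 3 min over 48°C-58°C. After pooling and extraction in PBS with 0.5% NP-40 at 4°C, soluble protein from a 21,000xg, 90 min spin was quantified by TMTpro 16plex LC-MS/MS with channel sums equalised. Thermal stability is expressed against control samples, from duplicates, as a log2 fold change.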

Sequence of UniProt Q86UD3 (Q86UD3 whole entry, looked up): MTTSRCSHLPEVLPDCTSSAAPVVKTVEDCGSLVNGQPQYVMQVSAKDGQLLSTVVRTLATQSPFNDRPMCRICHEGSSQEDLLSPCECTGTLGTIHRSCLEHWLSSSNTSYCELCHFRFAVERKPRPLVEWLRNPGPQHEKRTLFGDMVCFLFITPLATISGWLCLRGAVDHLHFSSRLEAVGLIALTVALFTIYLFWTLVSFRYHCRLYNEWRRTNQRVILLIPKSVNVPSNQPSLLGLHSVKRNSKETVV
Sequence of UniProt Q9H6K1 (Q9H6K1 whole entry, looked up): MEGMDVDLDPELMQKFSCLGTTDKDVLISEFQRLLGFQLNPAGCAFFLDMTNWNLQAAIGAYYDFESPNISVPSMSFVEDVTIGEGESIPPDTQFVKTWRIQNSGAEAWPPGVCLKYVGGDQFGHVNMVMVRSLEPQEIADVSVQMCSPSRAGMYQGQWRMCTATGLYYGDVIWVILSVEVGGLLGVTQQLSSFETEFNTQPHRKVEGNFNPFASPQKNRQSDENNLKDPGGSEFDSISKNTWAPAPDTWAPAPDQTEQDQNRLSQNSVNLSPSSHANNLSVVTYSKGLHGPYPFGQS
Sequence of UniProt Q9NVC6 (Q9NVC6 whole entry, looked up): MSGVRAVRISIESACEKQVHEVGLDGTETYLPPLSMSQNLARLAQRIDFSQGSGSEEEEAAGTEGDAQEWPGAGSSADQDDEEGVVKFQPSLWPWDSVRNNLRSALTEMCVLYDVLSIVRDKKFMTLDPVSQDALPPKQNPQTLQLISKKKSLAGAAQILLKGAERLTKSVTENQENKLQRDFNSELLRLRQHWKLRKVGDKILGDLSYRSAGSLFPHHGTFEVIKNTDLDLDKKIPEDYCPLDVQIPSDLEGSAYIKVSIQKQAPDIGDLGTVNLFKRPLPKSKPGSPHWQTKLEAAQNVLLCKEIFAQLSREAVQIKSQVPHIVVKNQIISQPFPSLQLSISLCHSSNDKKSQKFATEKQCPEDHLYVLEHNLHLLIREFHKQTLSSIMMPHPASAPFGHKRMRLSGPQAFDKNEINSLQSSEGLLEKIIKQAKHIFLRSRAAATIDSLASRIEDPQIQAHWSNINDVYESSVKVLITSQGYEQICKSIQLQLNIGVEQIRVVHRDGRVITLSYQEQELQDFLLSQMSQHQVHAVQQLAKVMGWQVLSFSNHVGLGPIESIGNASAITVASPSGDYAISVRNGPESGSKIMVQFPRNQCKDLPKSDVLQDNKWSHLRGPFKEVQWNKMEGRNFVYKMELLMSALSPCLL
Sequence of UniProt P27816 (P27816 whole entry, looked up): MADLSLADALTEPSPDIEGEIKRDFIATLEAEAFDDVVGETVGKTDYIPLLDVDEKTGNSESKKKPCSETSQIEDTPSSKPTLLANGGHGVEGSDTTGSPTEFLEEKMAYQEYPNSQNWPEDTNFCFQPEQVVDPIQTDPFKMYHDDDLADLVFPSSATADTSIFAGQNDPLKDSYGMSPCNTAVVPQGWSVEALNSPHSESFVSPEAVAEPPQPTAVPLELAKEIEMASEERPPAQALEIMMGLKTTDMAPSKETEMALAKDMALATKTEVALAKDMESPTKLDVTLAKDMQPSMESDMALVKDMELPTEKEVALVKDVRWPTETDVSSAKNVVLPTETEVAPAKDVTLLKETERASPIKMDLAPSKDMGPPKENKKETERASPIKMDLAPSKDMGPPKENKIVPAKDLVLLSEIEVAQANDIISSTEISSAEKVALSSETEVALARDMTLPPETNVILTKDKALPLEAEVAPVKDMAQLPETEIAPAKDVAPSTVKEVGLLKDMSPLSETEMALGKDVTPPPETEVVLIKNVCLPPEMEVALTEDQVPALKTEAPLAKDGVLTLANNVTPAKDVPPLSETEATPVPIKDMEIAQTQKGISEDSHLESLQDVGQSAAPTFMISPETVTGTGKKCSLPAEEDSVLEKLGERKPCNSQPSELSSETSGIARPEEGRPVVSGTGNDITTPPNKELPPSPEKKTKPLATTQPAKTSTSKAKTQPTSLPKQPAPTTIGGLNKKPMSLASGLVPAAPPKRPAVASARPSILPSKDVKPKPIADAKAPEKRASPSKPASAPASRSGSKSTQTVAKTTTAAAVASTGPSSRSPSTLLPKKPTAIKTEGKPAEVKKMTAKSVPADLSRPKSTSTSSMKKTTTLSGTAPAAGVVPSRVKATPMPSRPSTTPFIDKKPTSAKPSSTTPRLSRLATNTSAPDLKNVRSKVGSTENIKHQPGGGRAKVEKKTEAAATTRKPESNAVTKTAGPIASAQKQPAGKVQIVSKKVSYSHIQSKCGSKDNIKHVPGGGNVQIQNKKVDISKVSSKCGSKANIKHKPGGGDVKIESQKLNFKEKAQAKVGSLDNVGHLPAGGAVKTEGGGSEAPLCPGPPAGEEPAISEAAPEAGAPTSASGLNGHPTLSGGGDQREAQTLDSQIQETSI
Sequence of UniProt Q6UWB1 (Q6UWB1 whole entry, looked up): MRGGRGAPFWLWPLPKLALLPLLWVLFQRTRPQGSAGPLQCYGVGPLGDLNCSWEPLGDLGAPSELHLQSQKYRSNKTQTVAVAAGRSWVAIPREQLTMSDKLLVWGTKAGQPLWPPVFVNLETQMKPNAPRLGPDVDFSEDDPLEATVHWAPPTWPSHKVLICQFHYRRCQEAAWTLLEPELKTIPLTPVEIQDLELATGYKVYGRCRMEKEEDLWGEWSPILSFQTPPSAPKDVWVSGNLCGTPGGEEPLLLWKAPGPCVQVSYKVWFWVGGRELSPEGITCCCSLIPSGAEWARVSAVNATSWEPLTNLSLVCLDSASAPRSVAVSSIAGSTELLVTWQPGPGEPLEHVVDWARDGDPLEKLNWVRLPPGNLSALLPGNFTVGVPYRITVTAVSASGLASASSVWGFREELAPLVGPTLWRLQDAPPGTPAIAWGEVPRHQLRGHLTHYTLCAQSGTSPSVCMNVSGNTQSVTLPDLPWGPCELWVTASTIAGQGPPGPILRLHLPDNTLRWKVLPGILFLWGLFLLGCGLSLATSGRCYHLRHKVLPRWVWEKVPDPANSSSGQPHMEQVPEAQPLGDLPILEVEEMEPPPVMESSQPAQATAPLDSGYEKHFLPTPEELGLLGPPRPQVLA
Sequence of UniProt Q6UB28 (Q6UB28 whole entry, looked up): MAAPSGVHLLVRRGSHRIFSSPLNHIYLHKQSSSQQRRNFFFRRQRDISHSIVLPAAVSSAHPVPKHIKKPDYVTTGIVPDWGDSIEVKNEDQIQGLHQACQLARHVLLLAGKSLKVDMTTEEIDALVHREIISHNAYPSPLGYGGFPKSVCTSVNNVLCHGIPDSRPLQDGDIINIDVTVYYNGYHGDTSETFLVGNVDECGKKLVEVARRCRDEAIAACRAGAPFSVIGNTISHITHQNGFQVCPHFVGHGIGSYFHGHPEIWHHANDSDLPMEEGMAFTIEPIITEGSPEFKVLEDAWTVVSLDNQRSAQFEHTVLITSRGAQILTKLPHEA
Sequence of UniProt Q96GX5 (Q96GX5 whole entry, looked up): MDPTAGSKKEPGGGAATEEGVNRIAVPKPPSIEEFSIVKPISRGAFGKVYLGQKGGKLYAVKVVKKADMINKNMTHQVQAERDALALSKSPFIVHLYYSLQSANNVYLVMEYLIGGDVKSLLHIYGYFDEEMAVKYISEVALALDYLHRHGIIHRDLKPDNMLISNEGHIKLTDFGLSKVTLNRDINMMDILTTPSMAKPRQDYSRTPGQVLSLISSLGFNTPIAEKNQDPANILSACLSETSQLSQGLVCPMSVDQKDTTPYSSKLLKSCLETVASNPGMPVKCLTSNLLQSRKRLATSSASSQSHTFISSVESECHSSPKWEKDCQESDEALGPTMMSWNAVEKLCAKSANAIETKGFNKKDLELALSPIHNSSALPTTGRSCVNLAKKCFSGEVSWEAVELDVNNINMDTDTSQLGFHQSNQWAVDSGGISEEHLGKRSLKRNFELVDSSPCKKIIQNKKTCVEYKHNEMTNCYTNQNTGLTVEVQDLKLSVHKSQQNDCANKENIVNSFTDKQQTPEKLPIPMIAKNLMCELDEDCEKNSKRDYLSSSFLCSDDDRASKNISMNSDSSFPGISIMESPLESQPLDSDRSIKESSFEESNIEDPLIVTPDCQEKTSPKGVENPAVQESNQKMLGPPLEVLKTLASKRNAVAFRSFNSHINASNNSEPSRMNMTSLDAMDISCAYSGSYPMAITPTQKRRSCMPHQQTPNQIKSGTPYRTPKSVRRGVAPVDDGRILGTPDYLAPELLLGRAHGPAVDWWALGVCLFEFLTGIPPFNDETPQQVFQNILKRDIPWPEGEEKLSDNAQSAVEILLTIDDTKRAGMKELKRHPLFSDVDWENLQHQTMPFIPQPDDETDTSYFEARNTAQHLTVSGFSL
Sequence of UniProt Q14680 (Q14680 whole entry, looked up): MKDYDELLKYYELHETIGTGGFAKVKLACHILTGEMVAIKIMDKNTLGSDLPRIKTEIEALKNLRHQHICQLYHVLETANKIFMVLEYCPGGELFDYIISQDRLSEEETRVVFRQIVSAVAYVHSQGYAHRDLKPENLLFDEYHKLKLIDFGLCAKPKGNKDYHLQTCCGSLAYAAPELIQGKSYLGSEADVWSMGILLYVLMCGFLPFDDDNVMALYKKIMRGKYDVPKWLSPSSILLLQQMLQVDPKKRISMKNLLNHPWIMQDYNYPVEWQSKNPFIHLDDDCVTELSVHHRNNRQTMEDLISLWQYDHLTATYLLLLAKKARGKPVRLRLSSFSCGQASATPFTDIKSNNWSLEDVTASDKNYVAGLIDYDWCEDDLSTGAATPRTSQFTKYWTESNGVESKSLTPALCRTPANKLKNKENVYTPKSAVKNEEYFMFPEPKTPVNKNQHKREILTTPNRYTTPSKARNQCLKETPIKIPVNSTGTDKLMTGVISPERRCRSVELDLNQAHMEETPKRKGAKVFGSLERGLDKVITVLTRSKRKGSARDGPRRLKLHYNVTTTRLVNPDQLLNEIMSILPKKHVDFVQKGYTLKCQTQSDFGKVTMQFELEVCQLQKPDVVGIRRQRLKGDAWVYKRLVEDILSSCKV
Sequence of UniProt Q96LU5 (Q96LU5 whole entry, looked up): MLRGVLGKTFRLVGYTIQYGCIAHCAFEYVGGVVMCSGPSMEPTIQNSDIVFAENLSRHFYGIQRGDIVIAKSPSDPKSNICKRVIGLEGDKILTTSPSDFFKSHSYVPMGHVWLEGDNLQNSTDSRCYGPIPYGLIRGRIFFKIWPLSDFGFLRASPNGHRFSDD

log2 fold change, inactive:
MCOLN3 (UniProt Q8TDD5) -0.071
MARCHF3 (UniProt Q86UD3) 0.018
MED25 isoform 3 (UniProt Q71SY5) 0.027
MED17 (UniProt Q9NVC6) -0.008
MAP4 isoform 5 (UniProt P27816) -0.258
ILRUN (UniProt Q9H6K1) 0.024

Compound: CC[C@H](C)[C@@H](C(=O)N[C@@H]([C@@H](C)O)C(=O)N[C@@H](CC(C)C)C(=O)[C@]1(CO1)C)NC(=O)[C@H]([C@@H](C)CC)N(C)C(=O)C [epoxomicin]
Experiment: as above
Method in brief: as §1

log2 fold change, inactive:
ITM2B (UniProt Q9Y287) 0.028
METAP1D (UniProt Q6UB28) 0.074
IL27RA (UniProt Q6UWB1) -0.178
LPGAT1 (UniProt Q92604) 0.015
MED12 isoform 2 (UniProt Q93074) -0.17
KMT2C isoform 3 (UniProt Q8NEZ4) -0.004
LUM (UniProt P51884) -0.145
ITPRID2 (UniProt P28290) -0.109
LRBA, A0A494BZW2 -0.03
IMMP1L (UniProt Q96LU5) -0.015
KIF3B (UniProt O15066) -0.134
MED8 isoform 2 (UniProt Q96G25) -0.051
MFSD8 (UniProt Q8NHS3) -0.021
MED22 (UniProt Q15528) 0.02
MARK2 (UniProt E9PC69) 0.023
ILF3 (UniProt Q12906) 0.004
MCM10 (UniProt Q7L590) 0.148
MELK (UniProt Q14680) 0.077
KCNK5 (UniProt O95279) 0.046
MAN2B2 (UniProt Q9Y2E5) -0.002
MFSD11 (UniProt O43934) 0.03
LENG8 (UniProt Q96PV6) 0.101
LRFN1 (UniProt Q9P244) -0.125
MASTL (UniProt Q96GX5) 0.113
IP6K1 (UniProt Q92551) 0
MARCHF3 (UniProt Q86UD3) 0.036
KXD1 (UniProt Q9BQD3) -0.077
MED17 (UniProt Q9NVC6) -0.015
MAP4 isoform 5 (UniProt P27816) 0.134
ILRUN (UniProt Q9H6K1) 0.042
